Measured values from the supplement of paper PMC10849652.
Of roughly 8,800 targets only a part is listed; those with a hit were picked by preference. About 0.5% of all pairs of compound and target were hits.

How the values were obtained:
Assay in all cases: log2 fold change, soluble protein after heating vs DMSO (PISA); higher = thermal stabilisation; K562 lysate, 10 uM; active = over 0.2 and 3.5 SD of the protein, either way, in both replicates (recomputed)
[1] = compound: C1=CC=C(C=C1)[C@H](COC2=CC3=C(C=C2)NC(=O)N3)NC(=O)C4=CC=CN(C4=O)CC5=CC(=C(C=C5)F)F
Procedure, shortened: (§1)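 Log-two fold change in thermal stability relative to solvent controls is reported from duplicates. For each sample, crude K562 extract from dounce-homogenised pellets in PBS pH 7.4 with 1 mM MgCl2, at 1 mg/mL protein, was treated with 10 μM compound for 30 min. Aliquots heated for 3 min across 48°C-58°C were pooled, brought to 0.5% NP-40 at 4°C and cleared at 21,000xg for 90 min. The supernatant was quantified by TMTpro 16plex LC-MS/MS with channel sums equalised.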

[2] = compound: CC1=C(SC2=C1C(=N[C@H](C3=NN=C(N32)C)CC(=O)N)C4=CC=C(C=C4)Cl)C
Procedure, shortened: as §1

[3] = compound: CC1=C2C(=CC=C1)N=C(N(C2=O)C3=CC=CC=C3C)CN4C=NC5=C(N=CN=C54)N
Procedure, shortened: as §1

[4] = compound: Cc1sc2c(c1C)C(c1ccc(Cl)cc1)=N[C@@H](CC(=O)OC(C)(C)C)c1nnc(C)n1-2
Procedure, shortened: as §1

[5] = compound: c1ccc([C@@H]2C[C@H]2NC2CCNCC2)cc1
Procedure, shortened: as §1

Measured: log2 fold change

TK1 (UniProt K7ERV3)
inactive: [1] -0.044 | [2] 0.007 | [3] -0.017 | [4] -0.002 | [5] -0.037

TUBB (UniProt P07437)
Chain of UniProt P07437 (P07437 whole entry, looked up): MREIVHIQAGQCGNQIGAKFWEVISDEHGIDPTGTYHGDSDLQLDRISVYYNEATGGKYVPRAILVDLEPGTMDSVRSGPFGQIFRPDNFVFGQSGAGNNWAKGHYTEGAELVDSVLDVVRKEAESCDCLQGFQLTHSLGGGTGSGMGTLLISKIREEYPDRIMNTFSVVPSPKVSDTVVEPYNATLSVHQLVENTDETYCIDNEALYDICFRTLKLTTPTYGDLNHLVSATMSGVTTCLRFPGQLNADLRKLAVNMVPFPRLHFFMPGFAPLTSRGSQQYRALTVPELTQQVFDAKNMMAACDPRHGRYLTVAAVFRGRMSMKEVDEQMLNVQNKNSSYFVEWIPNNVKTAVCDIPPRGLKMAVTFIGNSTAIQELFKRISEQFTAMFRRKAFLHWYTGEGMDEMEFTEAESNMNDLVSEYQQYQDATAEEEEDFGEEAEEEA
inactive: [1] 0.025 | [2] 0.027 | [3] -0.005 | [4] 0.014 | [5] -0.001

TCF12 isoform 3 (UniProt Q99081)
inactive: [1] 0.062 | [2] -0.072 | [3] 0.014 | [4] -0.048 | [5] -0.046

TRAF2 isoform 2 (UniProt Q12933)
Chain of UniProt Q12933 (Q12933 whole entry, looked up): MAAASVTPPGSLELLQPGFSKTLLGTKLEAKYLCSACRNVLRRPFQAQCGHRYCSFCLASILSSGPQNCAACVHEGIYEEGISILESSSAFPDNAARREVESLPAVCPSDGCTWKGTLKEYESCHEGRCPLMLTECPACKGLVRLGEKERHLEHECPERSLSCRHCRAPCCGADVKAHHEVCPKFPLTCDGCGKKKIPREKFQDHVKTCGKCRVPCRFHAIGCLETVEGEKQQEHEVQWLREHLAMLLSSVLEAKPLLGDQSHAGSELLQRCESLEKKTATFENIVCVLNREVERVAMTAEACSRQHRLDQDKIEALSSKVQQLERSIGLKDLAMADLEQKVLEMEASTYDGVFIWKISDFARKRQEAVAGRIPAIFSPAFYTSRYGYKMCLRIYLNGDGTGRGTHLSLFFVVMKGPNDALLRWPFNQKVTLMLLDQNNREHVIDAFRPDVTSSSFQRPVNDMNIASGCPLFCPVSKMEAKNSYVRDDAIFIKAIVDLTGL
inactive: [1] -0.006 | [2] 0.005 | [3] -0.005 | [4] -0.002 | [5] -0.015

THEMIS2 (UniProt Q5TEJ8)
inactive: [1] 0.046 | [2] 0 | [3] 0.019 | [4] 0.052 | [5] -0.054

TJP1 isoform 2 (UniProt Q07157)
inactive: [1] 0.048 | [2] 0.02 | [3] 0 | [4] 0.061 | [5] -0.009

TUBGCP4 (UniProt Q9UGJ1)
Chain of UniProt Q9UGJ1 (Q9UGJ1 whole entry, looked up): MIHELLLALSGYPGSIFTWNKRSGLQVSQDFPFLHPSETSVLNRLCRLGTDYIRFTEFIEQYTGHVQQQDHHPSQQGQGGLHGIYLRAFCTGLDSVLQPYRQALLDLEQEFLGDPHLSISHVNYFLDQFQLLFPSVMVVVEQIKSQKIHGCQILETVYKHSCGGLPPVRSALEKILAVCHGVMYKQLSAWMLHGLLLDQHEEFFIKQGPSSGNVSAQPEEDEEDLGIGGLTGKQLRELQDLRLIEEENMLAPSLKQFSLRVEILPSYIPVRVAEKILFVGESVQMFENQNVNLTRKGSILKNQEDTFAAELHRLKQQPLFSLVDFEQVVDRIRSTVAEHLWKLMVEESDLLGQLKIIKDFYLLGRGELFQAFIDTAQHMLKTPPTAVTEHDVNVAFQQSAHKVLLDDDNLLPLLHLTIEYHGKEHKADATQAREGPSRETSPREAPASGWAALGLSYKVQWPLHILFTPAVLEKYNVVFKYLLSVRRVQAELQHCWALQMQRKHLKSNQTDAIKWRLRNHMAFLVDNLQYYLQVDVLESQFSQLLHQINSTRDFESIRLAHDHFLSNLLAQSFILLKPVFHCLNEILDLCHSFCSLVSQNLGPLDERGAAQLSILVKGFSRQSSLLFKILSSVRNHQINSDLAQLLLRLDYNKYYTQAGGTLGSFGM
inactive: [1] -0.005 | [2] 0.019 | [3] 0.012 | [4] -0.027 | [5] -0.007

TTI1 (UniProt O43156)
inactive: [1] -0.004 | [2] -0.011 | [3] -0.004 | [4] 0.034 | [5] 0.051

TMEM263 (UniProt Q8WUH6)
inactive: [1] -0.286 | [2] -0.048 | [3] 0.211 | [4] -0.138 | [5] -0.073

TK1 (UniProt P04183)
Chain of UniProt P04183 (P04183 whole entry, looked up): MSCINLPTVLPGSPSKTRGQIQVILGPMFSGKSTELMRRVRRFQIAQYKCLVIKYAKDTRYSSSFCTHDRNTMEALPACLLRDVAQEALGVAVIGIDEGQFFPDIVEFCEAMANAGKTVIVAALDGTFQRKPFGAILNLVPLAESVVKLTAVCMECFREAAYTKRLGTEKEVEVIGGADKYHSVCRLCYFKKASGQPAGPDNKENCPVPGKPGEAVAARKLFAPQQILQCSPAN
inactive: [1] 0.006 | [2] 0.037 | [3] -0.017 | [4] -0.045 | [5] -0.116

TECR (UniProt Q9NZ01)
Chain of UniProt Q9NZ01 (Q9NZ01 whole entry, looked up): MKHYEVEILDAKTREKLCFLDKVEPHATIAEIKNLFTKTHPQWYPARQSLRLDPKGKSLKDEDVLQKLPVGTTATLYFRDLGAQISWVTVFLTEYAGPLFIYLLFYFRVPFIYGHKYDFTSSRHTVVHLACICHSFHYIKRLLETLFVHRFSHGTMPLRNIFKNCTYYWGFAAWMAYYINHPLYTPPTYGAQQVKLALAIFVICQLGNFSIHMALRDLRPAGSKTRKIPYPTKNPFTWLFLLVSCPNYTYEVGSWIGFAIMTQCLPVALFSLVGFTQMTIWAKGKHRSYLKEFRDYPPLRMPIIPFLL
inactive: [1] -0.131 | [2] 0.083 | [3] 0.015 | [4] 0.017 | [5] 0.046

UBP1 (UniProt Q9NZI7)
Chain of UniProt Q9NZI7 (Q9NZI7 whole entry, looked up): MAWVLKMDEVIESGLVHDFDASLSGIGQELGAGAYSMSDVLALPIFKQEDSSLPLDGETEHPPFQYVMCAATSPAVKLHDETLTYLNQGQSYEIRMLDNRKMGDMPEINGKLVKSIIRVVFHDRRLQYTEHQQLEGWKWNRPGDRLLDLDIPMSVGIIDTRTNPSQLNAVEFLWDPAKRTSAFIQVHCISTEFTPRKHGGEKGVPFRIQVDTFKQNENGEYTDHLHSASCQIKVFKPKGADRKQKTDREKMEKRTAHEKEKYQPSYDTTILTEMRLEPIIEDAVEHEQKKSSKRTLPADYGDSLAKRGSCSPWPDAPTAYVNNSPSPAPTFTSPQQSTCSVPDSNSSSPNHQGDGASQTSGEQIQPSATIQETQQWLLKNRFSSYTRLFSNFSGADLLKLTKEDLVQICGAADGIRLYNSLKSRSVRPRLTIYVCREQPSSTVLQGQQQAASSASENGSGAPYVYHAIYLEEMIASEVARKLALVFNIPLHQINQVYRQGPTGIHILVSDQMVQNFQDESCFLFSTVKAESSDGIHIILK
inactive: [1] 0.082 | [2] -0.057 | [3] -0.018 | [4] 0.009 | [5] 0.056

TOPBP1 (UniProt Q92547)
Chain of UniProt Q92547 (Q92547 whole entry, looked up): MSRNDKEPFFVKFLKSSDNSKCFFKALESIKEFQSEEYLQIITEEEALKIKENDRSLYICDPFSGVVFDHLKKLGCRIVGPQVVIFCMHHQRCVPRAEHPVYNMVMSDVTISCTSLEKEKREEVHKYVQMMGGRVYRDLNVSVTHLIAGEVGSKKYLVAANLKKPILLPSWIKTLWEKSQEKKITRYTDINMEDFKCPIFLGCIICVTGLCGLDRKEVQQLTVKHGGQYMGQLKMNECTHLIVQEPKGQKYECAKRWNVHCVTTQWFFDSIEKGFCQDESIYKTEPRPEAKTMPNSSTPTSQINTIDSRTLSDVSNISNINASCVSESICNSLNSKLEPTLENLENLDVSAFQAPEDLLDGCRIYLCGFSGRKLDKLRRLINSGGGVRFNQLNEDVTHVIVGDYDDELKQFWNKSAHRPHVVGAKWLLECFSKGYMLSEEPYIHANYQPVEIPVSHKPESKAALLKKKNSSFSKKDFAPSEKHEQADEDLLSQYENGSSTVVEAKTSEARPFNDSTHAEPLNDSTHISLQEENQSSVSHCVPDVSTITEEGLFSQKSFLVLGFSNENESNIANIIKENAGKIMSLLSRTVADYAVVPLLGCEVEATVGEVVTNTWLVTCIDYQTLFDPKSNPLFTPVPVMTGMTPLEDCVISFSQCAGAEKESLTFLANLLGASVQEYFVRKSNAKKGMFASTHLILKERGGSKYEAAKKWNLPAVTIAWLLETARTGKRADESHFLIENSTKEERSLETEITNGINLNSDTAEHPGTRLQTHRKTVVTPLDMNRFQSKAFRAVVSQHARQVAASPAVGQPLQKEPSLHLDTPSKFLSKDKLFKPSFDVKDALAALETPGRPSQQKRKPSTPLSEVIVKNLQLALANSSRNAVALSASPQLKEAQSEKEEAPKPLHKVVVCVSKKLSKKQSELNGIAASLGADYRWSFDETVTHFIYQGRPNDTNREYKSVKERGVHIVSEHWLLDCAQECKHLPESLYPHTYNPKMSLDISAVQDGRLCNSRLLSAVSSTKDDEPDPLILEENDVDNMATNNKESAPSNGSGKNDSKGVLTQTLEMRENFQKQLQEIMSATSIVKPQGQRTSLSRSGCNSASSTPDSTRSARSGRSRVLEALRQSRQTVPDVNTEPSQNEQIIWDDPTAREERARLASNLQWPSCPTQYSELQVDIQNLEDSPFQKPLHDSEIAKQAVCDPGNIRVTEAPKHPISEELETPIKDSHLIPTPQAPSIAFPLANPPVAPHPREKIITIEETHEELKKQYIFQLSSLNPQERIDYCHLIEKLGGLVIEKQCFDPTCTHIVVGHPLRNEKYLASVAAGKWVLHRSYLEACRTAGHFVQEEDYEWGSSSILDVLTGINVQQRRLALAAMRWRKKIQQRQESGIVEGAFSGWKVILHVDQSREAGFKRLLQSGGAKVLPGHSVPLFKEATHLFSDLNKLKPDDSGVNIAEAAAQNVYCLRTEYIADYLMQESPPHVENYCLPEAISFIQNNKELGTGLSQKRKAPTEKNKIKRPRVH
inactive: [1] 0.012 | [2] 0.001 | [3] 0.026 | [4] -0.016 | [5] 0.099

TUBB4B (UniProt P68371)
Chain of UniProt P68371 (P68371 whole entry, looked up): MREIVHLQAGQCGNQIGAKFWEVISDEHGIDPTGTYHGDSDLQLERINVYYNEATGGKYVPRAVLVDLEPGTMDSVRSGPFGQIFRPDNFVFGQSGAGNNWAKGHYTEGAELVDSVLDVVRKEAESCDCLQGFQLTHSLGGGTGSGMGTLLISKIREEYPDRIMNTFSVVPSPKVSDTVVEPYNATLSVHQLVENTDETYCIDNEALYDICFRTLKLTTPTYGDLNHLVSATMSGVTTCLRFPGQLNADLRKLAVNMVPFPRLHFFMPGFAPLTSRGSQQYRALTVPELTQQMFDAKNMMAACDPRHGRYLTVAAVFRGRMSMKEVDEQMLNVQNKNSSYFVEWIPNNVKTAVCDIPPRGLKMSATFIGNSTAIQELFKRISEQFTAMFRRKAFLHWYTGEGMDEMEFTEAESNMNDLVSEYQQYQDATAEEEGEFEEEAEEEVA
inactive: [1] 0.001 | [2] 0.03 | [3] 0.018 | [4] 0.042 | [5] 0.049

TIAL1 isoform 2 (UniProt Q01085)
inactive: [1] 0.068 | [2] 0.017 | [3] -0.02 | [4] 0.031 | [5] -0.021

TRIP12 isoform 2 (UniProt Q14669)
inactive: [1] -0.043 | [2] 0.07 | [3] -0.018 | [4] 0 | [5] 0.062

TRIM65 (UniProt Q6PJ69)
inactive: [1] 0.051 | [2] -0.085 | [3] -0.016 | [4] 0.012 | [5] 0.039

TRIP13 (UniProt Q15645)
inactive: [1] 0.006 | [2] 0.015 | [3] 0.018 | [4] 0.01 | [5] 0.049

TBL3 (UniProt Q12788)
inactive: [1] 0.024 | [2] 0.003 | [3] -0.014 | [4] -0.014 | [5] 0.014

TRIM56 (UniProt Q9BRZ2)
inactive: [1] -0.057 | [2] -0.009 | [3] 0.076 | [4] 0.003 | [5] 0.099

TESC (UniProt Q96BS2)
inactive: [1] 0.034 | [2] -0.131 | [3] -0.001 | [4] 0.004 | [5] 0.016

TYMS (UniProt P04818)
Chain of UniProt P04818 (P04818 whole entry, looked up): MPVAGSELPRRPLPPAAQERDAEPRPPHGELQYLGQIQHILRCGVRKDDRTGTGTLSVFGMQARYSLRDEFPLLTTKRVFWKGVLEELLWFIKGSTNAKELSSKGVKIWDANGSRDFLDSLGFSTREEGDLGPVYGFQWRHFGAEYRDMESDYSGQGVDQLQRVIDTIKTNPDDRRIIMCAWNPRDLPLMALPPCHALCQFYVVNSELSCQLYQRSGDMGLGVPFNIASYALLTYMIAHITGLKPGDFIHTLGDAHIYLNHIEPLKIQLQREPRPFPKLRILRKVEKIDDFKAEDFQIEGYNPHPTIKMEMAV
inactive: [1] -0.005 | [2] 0.02 | [3] -0.005 | [4] 0.012 | [5] 0.014

THAP9 (UniProt Q9H5L6)
inactive: [1] 0.024 | [2] 0.039 | [3] 0.165 | [4] -0.194 | [5] -0.284

TNIK isoform 4 (UniProt Q9UKE5)
inactive: [1] 0.015 | [2] -0.002 | [3] -0.017 | [4] -0.032 | [5] -0.076
